This passage reports Potency and max response results from PubChem BioAssay (Tox21).

A short description of test [1]: A CellTox Green Cytotoxicity Assay to monitor cytotoxicity in HEK293 cells - 40 hour (AID 1224871). Note: nearly all actives have a fitted effect of over 45% in size. Note: potency is the fitted concentration of half-maximal effect. The gist of the method: (§1)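 Read-out: fluorescence of a cell-impermeant cyanine dye staining DNA of dead cells, proportional to cytotoxicity. HEK293, 600 cells/well with reagent, compound (23 nL DMSO) added after 5 h; reads at 0, 8, 16, 24, 32, 40 h.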
Test [2] in a line: qHTS RealTime-Glo MT Cell Viability Assay in HEK293 cells - 16 hour (AID 1224872). Note: nearly all actives have a fitted effect of over 50% in size. Note: potency is the fitted concentration of half-maximal effect. The gist of the method:
(§2)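 Assay medium contained NanoLuc luciferase plus cell-permeant prosubstrate, added with HEK293 cells at 600 cells/well. After 5 h at 37 C/5% CO2 compounds were added; plates stayed at 37 C for 40 h with serial luminescence reads.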

Test [3] can be described thus: qHTS RealTime-Glo MT Cell Viability Assay in HepG2 cells - 8 hour (AID 1224873). Note: nearly all actives have a fitted effect of over 55% in size. Note: potency is the fitted concentration of half-maximal effect. The gist of the method: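 Real-time viability: cells seeded at 600 per well together with NanoLuc and cell-permeant prosubstrate, compounds added after 5 h incubation. Luminescence tracked at 0, 8, 16, 24, 32 and 40 h of exposure.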
(In qHTS, concentration-response curves come from the screen itself.)

Test [4] is described as follows: qHTS RealTime-Glo MT Cell Viability Assay in HEK293 cells - 40 hour (AID 1224874). Note: nearly all actives have a fitted effect of over 50% in size. Note: potency is the fitted concentration of half-maximal effect. The following applies: RealTime-Glo luminescence; max response: stronger effect = lower value. The gist of the method:
(§3)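 Luminescence readout at each listed time point; HEK293, 600 cells/well, RealTime-Glo MT reagent added with cells; compounds pinned (23 nL in DMSO) after 5 h at 37 C; continuous culture at 37 C.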

The nature of test [5]: A CellTox Green Cytotoxicity Assay to monitor cytotoxicity in HEK293 cells - 24 hour (AID 1224875). Note: nearly all actives have a fitted effect of over 45% in size. Note: potency is the fitted concentration of half-maximal effect. The gist of the method:
as §1

Test [6] can be described thus: A CellTox Green Cytotoxicity Assay to monitor cytotoxicity in HepG2 cells - 16 hour (AID 1224876). Note: nearly all actives have a fitted effect of over 45% in size. Note: potency is the fitted concentration of half-maximal effect. A digest of the protocol: (§4)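 HepG2, 600 cells/well premixed w/ CellTox Green; 5 h settle, 37 C/5% CO2; pintool cpd add (DMSO); 37 C, 40 h; fluorescence read at 0, 8, 16, 24, 32, 40 h.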
Test [7] in a line: qHTS RealTime-Glo MT Cell Viability Assay in HepG2 cells - 32 hour (AID 1224877). Note: nearly all actives have a fitted effect of over 55% in size. Note: potency is the fitted concentration of half-maximal effect. The gist of the method:
(§5)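 qHTS, HepG2, 600 cells/well, RealTime-Glo (NanoLuc + prosubstrate) added with cells; 5 h preincubation; DMSO compound addition; 37 C; luminescence at 0/8/16/24/32/40 h.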

The nature of test [8]: A CellTox Green Cytotoxicity Assay to monitor cytotoxicity in HepG2 cells - 24 hour (AID 1224878). Note: nearly all actives have a fitted effect of over 45% in size. Note: potency is the fitted concentration of half-maximal effect. A digest of the protocol: as §4
The nature of test [9]: A CellTox Green Cytotoxicity Assay to monitor cytotoxicity in HepG2 cells - 40 hour (AID 1224879). Note: nearly all actives have a fitted effect of over 40% in size. Note: potency is the fitted concentration of half-maximal effect. A digest of the protocol: as §4
Test [10] can be described thus: qHTS RealTime-Glo MT Cell Viability Assay in HEK293 cells - 0 hour (AID 1224880). A digest of the protocol:
as §3

Test [11] is described as follows: A CellTox Green Cytotoxicity Assay to monitor cytotoxicity in HEK293 cells - 32 hour (AID 1224881). Note: nearly all actives have a fitted effect of over 40% in size. Note: potency is the fitted concentration of half-maximal effect. A digest of the protocol:
as §1

The nature of test [12]: A CellTox Green Cytotoxicity Assay to monitor cytotoxicity in HepG2 cells - 0 hour (AID 1224882). Note: nearly all actives have a fitted effect of over 35% in size. The gist of the method:
as §4

A short description of test [13]: A CellTox Green Cytotoxicity Assay to monitor cytotoxicity in HepG2 cells - 32 hour (AID 1224883). Note: nearly all actives have a fitted effect of over 50% in size. Note: potency is the fitted concentration of half-maximal effect. A digest of the protocol:
as §4

Test [14] in a line: qHTS RealTime-Glo MT Cell Viability Assay in HepG2 cells - 16 hour (AID 1224885). Note: nearly all actives have a fitted effect of over 50% in size. Note: potency is the fitted concentration of half-maximal effect. The gist of the method: as §5
Test [15] is described as follows: qHTS RealTime-Glo MT Cell Viability Assay in HEK293 cells - 24 hour (AID 1224886). Note: nearly all actives have a fitted effect of over 50% in size. Note: potency is the fitted concentration of half-maximal effect. The gist of the method: as §2
Test [16] can be described thus: qHTS RealTime-Glo MT Cell Viability Assay in HEK293 cells - 8 hour (AID 1224887). Note: nearly all actives have a fitted effect of over 50% in size. Note: potency is the fitted concentration of half-maximal effect. A digest of the protocol: as §3
Test [17] can be described thus: A CellTox Green Cytotoxicity Assay to monitor cytotoxicity in HEK293 cells - 16 hour (AID 1224888). Note: nearly all actives have a fitted effect of over 35% in size. Note: potency is the fitted concentration of half-maximal effect. The gist of the method: as §1
Test [18] can be described thus: qHTS RealTime-Glo MT Cell Viability Assay in HepG2 cells - 0 hour (AID 1224889). Note: nearly all actives have a fitted effect of over 50% in size. The gist of the method:
as §5

The nature of test [19]: A CellTox Green Cytotoxicity Assay to monitor cytotoxicity in HepG2 cells - 8 hour (AID 1224890). Note: nearly all actives have a fitted effect of over 45% in size. Note: potency is the fitted concentration of half-maximal effect. The gist of the method:
as §4

Test [20] can be described thus: A CellTox Green Cytotoxicity Assay to monitor cytotoxicity in HEK293 cells - 8 hour (AID 1224884). Note: nearly all actives have a fitted effect of over 35% in size. The gist of the method: as §1

Results filed as inconclusive are left out. Some compounds were tested as several samples or in several runs, with calls that do not always agree. Activity calls are given as the source filed them. Calls come from the whole dose curve; as a rule, active = well fitted curve in the direction sought with a large enough effect in the repeat runs; inconclusive = weak or mixed curves; inactive = no such curve, though single readings can be large; an effect the other way counts as inactive or inconclusive.
% is set by controls: 0 for no effect and ±100 for the full control effect.

For `ClC1=C(Cl)[C@]2(Cl)[C@@H]3[C@@H](Cl)[C@@H](Cl)C[C@@H]3[C@@]1(Cl)C2(Cl)Cl`, the Potency result in test [1], in test [2], in [3], in [5], in test [6] and in [7] was “inactive” throughout. Further, the Potency result in test [8], in [9], in [10], in test [11], in test [12] and in [13] was “inactive” throughout. For the same compound, the Potency entry in test [14], in test [15], in test [16], in test [17], in test [18] and in test [19] was “inactive” throughout. The max response in test [4] is 15.9% (inactive).
With `Clc1ccc(C(c2ccccc2Cl)C(Cl)(Cl)Cl)cc1` (stereo unspecified), the Potency was 43.9 µM (active) and inactive in test [1]; 49.3 µM (active) and inactive in test [2]; 49.3 µM (active) in test [4]; 55.3 µM (active) and inactive in [11]; 49.3 µM (active) and inactive in test [15]; 49.3 µM (active) and inactive in [16]. The Potency result in [3], in test [5], in test [6], in test [7], in test [8] and in test [9] was “inactive” each time. The Potency entry in test [10], in test [12], in test [13], in [20], in [14] and in test [17] was “inactive” throughout. Moreover, the Potency result in test [18] and in test [19] was “inactive” throughout. The max response in [4] was -21.7% (inactive).
In the case of `Nc1ccccc1C(=O)OC/C=C/c1ccccc1`, the Potency entry in [1], in test [3], in test [5], in [6], in test [7] and in test [8] was “inactive” in each case. Further, the Potency entry in [9], in [10], in [11], in [12], in [13] and in test [20] was “inactive” each time. In addition, the Potency entry in test [14], in [17], in [18] and in [19] was “inactive” each time. For the same compound, the Potency in [2], in test [4], in [15] and in test [16] was 24.6 µM (active) throughout.
In the case of `CCCCCCCCCCCCCC[P+](CCCCCC)(CCCCCC)CCCCCC` (tested in a mixture with another compound), the Potency in test [1] was 13.8 µM (active); in test [2] it was 13.8 µM (active); in [3], 49 µM (active); in test [4] it was 3.47 µM (active); in test [5], 13.8 µM (active); in test [6], 38.9 µM (active). Moreover, the Potency is 24.6 µM (active) in test [7]; 24.6 µM (active) in test [8]; 24.6 µM (active) in test [9]; 13.8 µM (active) in test [11]; 24.6 µM (active) in test [13]; 49 µM (active) in [14]. Further, the Potency in test [15] is 6.92 µM (active); in test [17], 17.4 µM (active); in test [19], 43.7 µM (active). Moreover, the Potency entry in test [10], in test [12] and in test [18] was “inactive” throughout.
On to `c1ccc2c(c1)[nH]c1cnccc12`, for which the Potency result in [1], in [2], in test [3], in test [5], in test [6] and in test [7] was “inactive” throughout. Moreover, the Potency result in [8], in [9], in [10], in test [11], in test [12] and in test [20] was “inactive” in each case. For the same compound, the Potency entry in test [14], in [15], in [16], in test [17], in test [18] and in test [19] was “inactive” throughout. Besides, in [4], the max response is 0.679% (inactive).
As to `CC(C)C(=O)Cl`, the Potency entry in test [1], in [2], in test [3], in test [5], in [6] and in [7] was “inactive” each time. Besides, the Potency result in test [8], in test [9], in test [10], in [11], in test [12] and in test [20] was “inactive” each time. Besides, the Potency result in [14], in test [15], in [16], in test [17], in test [18] and in test [19] was “inactive” each time. For the same compound, in [4], the max response is 0.629% (inactive).
